Measurements published in PubChem BioAssay AID1851 (National Center for Advancing Translational Sciences (NCATS), 2009).
Several values for one entry are separate records, joined by “and”; a condition that tells them apart may be missing. Equal values may be shown once. In all, about 16,000 compounds went through this assay and about 2,600 (16%) were called active. Not shown: some 20% with an inconclusive outcome. The call rests on the fitted dose curve; in most records, active means well fitted curve in the direction sought with a large enough effect; inconclusive means small, poorly fitted or top-dose-only effect, or effect the other way; inactive means no such curve, though single readings can be large or run the other way. The list is a sample of the results. Peptide text beside a SMILES is read from it. * marks the point of attachment. Cbz = O=C(OCc1ccccc1)*

What follows are compounds tested against Cytochrome P450 2D6 (Homo sapiens) (UniProt P10635) (assay: Cytochrome panel assay with activity outcomes). Conditions: recombinant CYP, pro-luciferin dealkylation, luminescence, p450-cyp2d6; series mostly up to 57.1 µM.
Chain of Cytochrome P450 2D6 (Homo sapiens) (P10635 whole entry, looked up): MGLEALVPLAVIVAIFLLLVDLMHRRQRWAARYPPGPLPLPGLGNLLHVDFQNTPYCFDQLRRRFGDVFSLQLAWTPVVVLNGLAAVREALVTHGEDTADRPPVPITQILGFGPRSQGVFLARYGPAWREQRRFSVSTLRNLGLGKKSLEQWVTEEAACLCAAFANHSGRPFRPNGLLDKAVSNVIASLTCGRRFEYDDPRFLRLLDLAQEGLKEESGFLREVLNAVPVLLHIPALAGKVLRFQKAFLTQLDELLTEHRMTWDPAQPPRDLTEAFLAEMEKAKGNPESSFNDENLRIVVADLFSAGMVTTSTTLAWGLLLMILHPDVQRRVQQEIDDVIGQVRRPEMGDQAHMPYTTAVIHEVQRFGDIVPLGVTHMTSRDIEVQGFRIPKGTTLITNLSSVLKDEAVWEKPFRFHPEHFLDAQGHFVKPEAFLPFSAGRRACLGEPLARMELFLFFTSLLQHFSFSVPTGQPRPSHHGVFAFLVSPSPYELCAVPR
On the % scale 0 is the no-effect control and ±100 the full control effect.

**Q.** With N#Cc1c(NC(=O)C2CC(c3ccccc3Cl)=NO2)sc2c1CCC2 (configuration not stated) as the compound, how does the AC50 read?
**A.** inactive

**Q.** Which AC50 does the source give for Cc1ccc2[nH]c(-c3ccccc3)c(CN(C)C)c(=O)c2c1 here?
**A.** 0.0316 µM (active)

**Q.** Which AC50 does the source give for C/C(=C\c1ccco1)C1C(C#N)=C(N)Oc2n[nH]c(-c3ccccc3)c21 (configuration not stated) here?
**A.** 31.6 µM (active)

**Q.** For Cn1c(=O)c2c(ncn2CC(COCc2ccccc2Cl)OCc2ccccc2Cl)n(C)c1=O (configuration not stated), which AC50 is on record?
**A.** 15.8 µM (active)

**Q.** With O=C(N/N=C/c1c[nH]c2ccc(Br)cc12)c1ccn(Cc2ccc(Cl)cc2)n1 as the compound, how does the AC50 read?
**A.** 12.6 µM (active)

**Q.** Which AC50 does the source give for CCOC(=O)CSC1=C(C#N)C(c2sccc2C)CC(=O)N1 (configuration not stated) here?
**A.** inactive

**Q.** How did the activity, negative = inhibition turn out when CC(C)=CCC/C(C)=C/CO/N=C1/C[C@@H](O)[C@@H](O)[C@@H]2[C@H]3C(=O)N(c4ccc(F)cc4F)C(=O)[C@@H]3CC[C@H]12 was run?
**A.** 6.74% [at 11.4 µM] (inactive)

**Q.** How did the activity, negative = inhibition turn out when CN(C)Cc1cc(Cl)c(O)c(CN(C)C)c1 was run?
**A.** -14% [at 11.4 µM] (inactive)

**Q.** Which AC50 does the source give for O=C(Nc1ccc(F)cc1Cl)c1ccc2c(=O)n3c(nc2c1)CCCCC3 here?
**A.** inactive

**Q.** How did the AC50 turn out when COCCNC(=O)CCn1c(=O)oc2ccccc21 was run?
**A.** inactive

**Q.** With Cc1cc(NC(=O)c2nn(C)c(C)c2[N+](=O)[O-])no1 as the compound, how does the AC50 read?
**A.** inactive

**Q.** N#CC1=C(SCC(N)=O)NC2=C(C(=O)c3ccccc32)C1c1ccc(Cl)cc1 (configuration not stated) was tested. Which AC50 did it give?
**A.** inactive

**Q.** With Cc1c(C(=O)O)nc(/C=C\C(=O)O)[nH]c1=O as the compound, how does the activity, negative = inhibition read?
**A.** 6.81% [at 11.4 µM] (inactive)

**Q.** C[C@@H]1CC[C@H]2C(=O)N3[C@@H](CC[C@@H](C)[C@@H]3c3ccc(Br)cc3)C(=O)N2[C@@H]1c1ccc(Br)cc1 was tested. Which activity, negative = inhibition did it give?
**A.** -14.2% [at 11.4 µM] (inactive)

**Q.** With O=C(Nc1ccccc1C(=O)O)c1ccc2ccccc2n1 as the compound, how does the AC50 read?
**A.** inactive

**Q.** How did the AC50 turn out when CCCn1c(=O)c2c(ncn2C)n(CCC)c1=O was run?
**A.** inactive

**Q.** Which activity, negative = inhibition does the source give for COc1cc(Cl)c(CC(=O)c2c[nH]c3ccccc23)cc1OC here?
**A.** -18% [at 11.4 µM] (inactive)

**Q.** For CO[C@@H]1COC(=O)CC=C[C@@H](C)[C@@H]2C=C[C@H](O)[C@@H](COC(=O)C/C=C\[C@H]1C)O2, which activity, negative = inhibition is on record?
**A.** 13% [at 11.4 µM] (inactive)

**Q.** For O=C(c1cc(C(F)(F)F)cc(C(F)(F)F)c1)N1CCC2(CC1)CCN(c1ccncc1)CC2, which AC50 is on record?
**A.** 15.8 µM (active)

**Q.** With Cn1c(N/N=C/c2c[nH]c3ccccc23)nc2ccccc21 as the compound, how does the AC50 read?
**A.** 7.94 µM (active)

**Q.** How did the AC50 turn out when Cc1nc(SCC(=O)NCCc2ccccc2)c2oc3ccccc3c2n1 was run?
**A.** inactive

**Q.** With O=C(CSc1nncn1-c1ccccc1)Nc1ccc(N2CCOCC2)cc1 as the compound, how does the AC50 read?
**A.** inactive

**Q.** How did the activity, negative = inhibition turn out when O=C(O)CN(CCN(CC(=O)O)CC(=O)O)CC(=O)O.[Cu] was run?
**A.** 2.44% [at 11.4 µM] (inactive)

**Q.** C[C@@H](CSC(=N)N)C(N)=O was tested. Which activity, negative = inhibition did it give?
**A.** 4.14% [at 11.4 µM] (inactive)

**Q.** How did the AC50 turn out when FC(F)(F)c1ccccc1-c1cncnc1NCc1cccs1 was run?
**A.** 15.8 µM (active)

**Q.** How did the activity, negative = inhibition turn out when Nc1[nH]c(=S)[nH]c(=O)c1N=Nc1c(Br)cc(S(N)(=O)=O)cc1Br was run?
**A.** 7.23% [at 11.4 µM] (inactive)

**Q.** For COc1cc([C@@H](O)CO)ccc1OS(=O)(=O)O, which AC50 is on record?
**A.** inactive

**Q.** With OC[C@@H]1O[C@@H](n2cnc3c(NC4CCCC4)ncnc32)[C@@H](O)[C@H]1O as the compound, how does the AC50 read?
**A.** inactive

**Q.** O=C1NCN(c2ccccc2)C12CCN(CCCC(c1ccc(F)cc1)c1ccc(F)cc1)CC2 was tested. Which AC50 did it give?
**A.** 10 µM (active) and 1.58 µM (active)

**Q.** With Cc1ccc(S(=O)(=O)c2nc(S(=O)(=O)c3ccc(C)cc3)c(NCc3ccco3)s2)cc1 as the compound, how does the AC50 read?
**A.** inactive

**Q.** With C[C@@H](C(=O)NCc1ccccn1)[C@@H]1C[C@@]1(C)[C@@H](NC(=O)OCc1ccccc1)c1ccccc1 as the compound, how does the AC50 read?
**A.** 12.6 µM (active)

**Q.** Which AC50 does the source give for CC(C)(C)Cn1nc(-c2ccc(Cl)cc2)c2c(N)ncnc21 here?
**A.** inactive

**Q.** How did the AC50 turn out when COCCn1c(=O)c(-c2ccccc2)nc2cnc(OC)nc21 was run?
**A.** inactive

**Q.** Which AC50 does the source give for Cc1ccc(OC(=O)c2ccc(N3CCOCC3)c([N+](=O)[O-])c2)cc1 here?
**A.** inactive

**Q.** For CCN(CC)C(=O)C(=O)N/N=C/c1cccc(Br)c1, which AC50 is on record?
**A.** inactive

**Q.** With C[C@@H](NC(=O)/C(C#N)=C/c1ccc(O)c(O)c1)c1ccccc1 as the compound, how does the AC50 read?
**A.** inactive

**Q.** How did the activity, negative = inhibition turn out when O=C(O)c1cc(-c2ccncc2)nc2ccccc12 was run?
**A.** 8.68% [at 11.4 µM] (inactive)

**Q.** Which AC50 does the source give for CCOc1ccc(-n2c(=O)[nH]cc(C(=O)N3CCCc4ccccc43)c2=O)cc1 here?
**A.** inactive

**Q.** Cc1nc2ccccc2n1CC(=O)N/N=C\c1ccccn1 was tested. Which AC50 did it give?
**A.** inactive

**Q.** How did the activity, negative = inhibition turn out when O=C(C[C@@H](c1ccccc1)N1CCCCC1)c1ccccc1 was run?
**A.** -19.2% [at 11.4 µM] (inactive)

**Q.** How did the AC50 turn out when N[C@@H](C(=O)O)[C@H](CC(=O)O)c1ccc(Cl)cc1 was run?
**A.** 2.51 µM (active)

**Q.** For O=C(NC1CCCCC1)c1ccc(COCC(F)(F)F)o1, which AC50 is on record?
**A.** inactive

**Q.** How did the AC50 turn out when COc1ccc(-n2cnnc2)cc1 was run?
**A.** inactive

**Q.** CCOC(=O)Cc1csc(NS(=O)(=O)c2ccccc2)n1 was tested. Which AC50 did it give?
**A.** inactive

**Q.** Which AC50 does the source give for CCOC(=O)CSC1=C(C#N)C(C)C2=C(CCCC2=O)N1 (configuration not stated) here?
**A.** inactive

**Q.** With O=S(=O)(c1ccccc1)N1CCC[C@@]2(CCN(Cc3nccs3)C2)C1 as the compound, how does the AC50 read?
**A.** 2.51 µM (active)

**Q.** How did the AC50 turn out when Cc1c(CCC(C)C)c(-n2ccnc2C)n2c(nc3ccccc32)c1C#N was run?
**A.** inactive

**Q.** CC[N+](CC)(CC)CC(=O)Nc1c(C)cccc1C was tested. Which AC50 did it give?
**A.** inactive

**Q.** Which AC50 does the source give for Cc1cccc(C)c1NC(=O)CS(=O)CC(=O)NCCCc1ccccc1 (configuration not stated) here?
**A.** inactive

**Q.** COc1ccc(CNc2ncncc2-c2cccc(NS(C)(=O)=O)c2)c(OC)c1 was tested. Which AC50 did it give?
**A.** 25.1 µM (active)

**Q.** For O=C(c1cc(-c2ccncc2)nc2ccccc12)N1CCN(c2ccc(N3CCOCC3)nn2)CC1, which AC50 is on record?
**A.** inactive

**Q.** How did the AC50 turn out when CCOc1ccc(NC(=O)CSc2nc(C)c3c(c2C#N)CCCC3)cc1 was run?
**A.** inactive

**Q.** For O=C(O)c1ccccc1-c1ccccc1C(=O)Nc1ccc2c(c1)[nH]c(=O)c1ccccc12, which activity, negative = inhibition is on record?
**A.** -5.23% [at 11.4 µM] (inactive)

**Q.** With CCCCCCCCCCn1c2c(c(=N)c3c1CCC3)CCC2 as the compound, how does the AC50 read?
**A.** 3.55 µM (active)

**Q.** COC(=O)CCC(NC(=O)OCc1ccccc1)C(=O)NC(CC(C)C)C(=O)OC (configuration not stated) (Cbz-Glu(OMe)-Leu-OMe; configuration not given here) was tested. Which AC50 did it give?
**A.** inactive

**Q.** How did the AC50 turn out when Nc1nnc(C(c2ccccc2)c2ccccc2)s1 was run?
**A.** inactive

**Q.** COc1ccc2[nH]c(C(=O)c3ccccc3)cc2c1 was tested. Which AC50 did it give?
**A.** inactive

**Q.** How did the AC50 turn out when Cc1nc2c(ccc3nc(NC(=O)c4ccc(S(=O)(=O)N(C)C)cc4)sc32)s1 was run?
**A.** inactive

**Q.** How did the AC50 turn out when CC(=O)Nc1ccc(S(=O)(=O)NCC2CCC(C(=O)NCCC(C)C)CC2)cc1 (configuration not stated) was run?
**A.** inactive

**Q.** With O=S(=O)(O)CCCc1cccc2ccccc12 as the compound, how does the activity, negative = inhibition read?
**A.** 7.84% [at 11.4 µM] (inactive)

**Q.** CN1CCN(c2nc3c(c(=O)n(C)c(=O)n3C)n2C)CC1 was tested. Which activity, negative = inhibition did it give?
**A.** 6.17% [at 11.4 µM] (inactive)

**Q.** For C/C(CC(=O)NCc1ccco1)=N\NC(=O)Cc1ccc(Cl)cc1, which AC50 is on record?
**A.** inactive
